High-throughput results (PubChem)
In the library only some 1.6% were active in any assay of this set; here they are far more common.
KCNQ2 block – rat KCNQ2 potassium channel inhibitors, primary screen, cell-based, CHO-K1, FluxOR thallium flux, B-score; Potassium voltage-gated channel subfamily KQT member 2 (Rattus norvegicus), O88943; 20 min; stronger effect = lower value; B-score at 10 µM; 1.1% of 310,000 active;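 active = fluorescence ratio B-score at most minus 3 library SDs, with starting brightness B-score within 2 library SDs, cut at about -5.5 in these data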
KCNQ2 pot – potentiators of rat KCNQ2 potassium channel | CHO-K1 KCNQ2, FluxOR thallium flux fluorescence; stronger effect = higher value | B-score at 10 µM | 0.54% of 310,000 active | AID 2239, 2010;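 active = fluorescence ratio B-score at least 3 SD of library B-scores, with initial fluorescence B-score within 3 of them, cut at about 5.3 in these data; same plate scores as AID 2156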;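 note: B-score of peak minus minimum over baseline fluorescence ratio after K+ and Tl+ stimulus; positive B-score means potentiation of KCNQ2 with more thallium influx and brighter signal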
* = called active by the depositor; i = inactive; · = no result shown.

SMILES | KCNQ2 block | KCNQ2 pot
CCCCN(C(=O)CSCc1ccc(C)cc1)c1c(N)n(CCC)c(=O)[nH]c1=O | i | 0.45
C=C(C)c1cccc(C(C)(C)NC(=O)Nc2nncs2)c1 | i | ·
CC1CCN(S(=O)(=O)c2ccc3c(c2)N(CC(=O)NCCCN2CCCC(C)C2)C(=O)CS3)CC1 (centres undefined) | i | ·
CCOc1ccc(CNC23CN4CN(CN(C4)C2)C3)cc1 | i | ·
CC(C)NS(=O)(=O)c1ccc(OCC(=O)N2CCCC2)cc1 | i | 0.42
COc1ccccc1NC(=O)COC(=O)c1c[nH]c(=O)[nH]c1=O | i | ·
COc1ccc2c(c1)-c1c(ssc1=S)C(C)(C)N2C(=O)CSC1=NCCS1 | i | ·
COc1ccc(-c2noc(CCC(=O)NCCCN3CCC(Cc4ccccc4)CC3)n2)cc1 | i | ·
Cc1cc(OCc2cc(C(=O)N(C)Cc3ccccn3)no2)cc(C)c1Cl | i | ·
CCCCN(c1ccccc1)S(=O)(=O)N(C)C | i | ·
Cc1ccc(S(=O)(=O)Oc2ccc(/C=C3/N=C(c4ccccc4)OC3=O)cc2)cc1 | -7.43* | -7.43
COc1ccc(-c2nn(-c3ccccc3)cc2C(=O)NCC(c2cccs2)N2CCOCC2)cc1 (centres undefined) | i | ·
CN(C)c1nc(C#N)nc(N(C)C)n1 | i | 1.93
CCOC(=O)c1ccccc1NC(=O)CSc1nnc(COc2ccccc2C)n1C | -7.1* | -7.1
c1ccc2c(Nc3nc4c(s3)CCCC4)cccc2c1 | -7.44* | -7.44
Cc1ccc(SCCNC(=O)/C=C/c2ccc([N+](=O)[O-])cc2)cc1 | i | 6.2*
COc1cccc(/C=C2\SC(=S)N(CCC(=O)NCCc3ccc(O)cc3)C2=O)c1 | i | ·
COc1ccc(-c2csc(N3CCN(c4cc(C)nc5ccccc45)CC3)n2)cc1OC | -6.3* | -6.3
COc1ccc2[nH]c(C(=O)O)c(CCNC(C)=O)c2c1 | i | 0.77
O=c1oc2ccccc2c(Nc2ccc3ncccc3c2)c1[N+](=O)[O-] | i | 0.6
COc1cc(CCN2C(=O)c3cccc4cccc(c34)C2=O)c(S(=O)(=O)N2CCCCCC2)cc1OC | i | ·
COc1ccc(CN2CCN(C(=O)c3ccco3)CC2)cc1OC | i | 0.36
COCCCNC(=O)CNC(=S)N(Cc1ccccc1F)C1CCCCC1 | i | ·
CN(C(=O)COC(=O)CCc1c[nH]c2ccccc12)C(c1ccccc1)c1ccccc1 | -5.93* | -5.93
COc1ccc(/C=C/C(=O)c2ccccc2)cc1COc1ccccc1F | -7.58* | -7.58
SMILES | KCNQ2 block | KCNQ2 pot
CC(=O)Nc1ccc(SCC(=O)c2cc(C)n(Cc3cccs3)c2C)cc1 | i | 0.38
CCOC(=O)C1=C(C)N=c2s/c(=C/c3ccccc3)c(=O)n2C1c1ccc(OC)c(OC)c1 (centres undefined) | i | ·
CC(=O)c1cccc(N(C(=O)c2csnn2)C(C(=O)NC2CCCC2)c2ccccc2)c1 (centres undefined) | i | 1.19
O=C(COc1ccc(Cl)cc1Cl)OCC(=O)N1CCCc2ccccc21 | i | 0.48
Cc1cccc(CN2C(=O)/C(=C\c3ccc(C(=O)NCCN4CCOCC4)cc3)Sc3ccccc32)c1 | i | ·
COc1ccc(C)cc1N(CC(=O)Nc1cccnc1)S(=O)(=O)c1ccc(C)cc1 | i | ·
CCC1=NN(C(=O)c2ccc(Cl)cc2)C(O)(c2ccc(C)cc2)C1 (centres undefined) | i | 2.15
COc1cc(OC)cc(C(=O)N[C@H](C(=O)OCc2cc(=O)oc3cc(C)ccc23)C(C)C)c1 | -7.68* | -7.68
O=C(CSc1nc2ccccc2s1)N1c2ccccc2Sc2ccc(C(F)(F)F)cc21 | -6.5* | -6.5
COc1ccc(C(c2nnnn2Cc2ccc(F)cc2)N2CCN(c3ccc(OC)cc3)CC2)cc1 (centres undefined) | i | ·
COc1ccc(CN(C(=O)CSc2nnc(-c3ccccc3C)o2)c2ccc(F)cc2)cc1 | -6.42* | -6.42
COc1c(C(=O)Nc2ccccc2N2CCOCC2)cc2ccccc2c1Br | -7.47* | -7.47
COc1ccc(NC(=O)c2c(C)nn(-c3ccccc3)c2Cl)cc1 | i | 1.82
COc1ccc(NC(=O)CC23CC4CC(CC(C4)C2)C3)cn1 | i | 18.3*
COc1ccccc1NC(=O)N1CCN(c2ccc3nncn3n2)CC1 | i | ·
CC(C)c1ccc(NC(=O)c2cc(S(=O)(=O)NCC3COc4ccccc4O3)ccc2F)cc1 (centres undefined) | i | ·
COc1ccc(OC)c(NC(=O)c2ccc(NS(C)(=O)=O)cc2)c1 | i | ·
Cc1nc(CSc2ccc(Cl)cc2)cc(NCc2ccccc2)n1 | -5.69* | -5.69
c1ccc(-c2c(-c3ccccc3)n(Cc3ccco3)c3ncnc(NCCCn4ccnc4)c23)cc1 | -10.7* | -10.7
CCN(C(=O)COC(=O)c1ccc(Cl)cc1N)C1CCCCC1 | -6.4* | -6.4
COc1ccc(/C=C\C(=O)NCc2ccc3c(c2)cc(C)n3C)cc1OC | i | 2.48
CCOC(=O)c1c(C=O)c(C)n(Cc2ccccc2Cl)c1C | -5.82* | -5.82
CCSc1nnc(N)s1 | i | ·
COCc1nnc(NC(=O)C2CC(=O)N(CCc3ccc(F)cc3)C2)s1 (centres undefined) | i | ·
O=C(O)c1ccccc1NCc1ccncc1 | i | ·
SMILES | KCNQ2 block | KCNQ2 pot
COc1ccc(C2=NS(=O)(=O)N(C)C(C(=O)Nc3cc(OC)c(OC)c(OC)c3)=C2)cc1 | i | ·
COCCN1C(=O)/C(=C/c2ccc(OCc3ccc(C(=O)O)cc3)c(OC)c2)SC1=Nc1ccccc1 | -6.08* | -6.08
O=C(CCC(=O)c1ccc(F)cc1)NC1CCCN(Cc2ccccc2F)C1 (centres undefined) | i | 1.34
Cc1ccc(N2CCN(C(=O)c3ccccc3NC(=O)C3CCCCC3C(=O)O)CC2)cc1 (centres undefined) | i | ·
N#Cc1cccnc1N1CCN(C(=O)c2ccccc2)CC1 | i | 0.77
O=C(CN(c1ccccc1)S(=O)(=O)c1ccccc1)N1CCN(Cc2ccc3c(c2)OCO3)CC1 | i | 0.73
COc1ccc(NC(=O)c2ccc(C)cc2)cc1 | i | ·
O=[N+]([O-])c1cc(Cl)ccc1N1CCCC1 | i | 0.43
CC(C)C(=O)NCCc1nc(-c2ccccc2)no1 | i | 0.42
CCc1nnc2c(N(C)S(=O)(=O)c3ccc(C)cc3)nc3ccccc3n12 | i | 1.4
COc1cccc(-c2cc3nc4c(c(N5CCC6(CC5)OCCO6)n3n2)CCC4)c1 | -7.01* | -7.01
CN1CCN(NC(=O)COc2cccc(C(F)(F)F)c2)CC1 | i | ·
Cn1c(SCC(=O)c2ccccc2)nnc1-c1ccc(O)cc1 | i | 0.82
COc1ccc(Nc2ccc(C(=O)O)cc2[N+](=O)[O-])cc1 | i | 1.18
CCCc1nc(SCC(=O)N2CCN(c3ccccc3)CC2)c2c(=O)n(C)c(=O)n(C)c2n1 | i | 2.87
CCOC(=O)c1cnn(-c2ccccc2)c1-n1cccc1C(=O)C(=O)N(C)C | i | 1.87
CC(C)(C)c1ccc(OCCNCc2ccccc2)cc1 | i | ·
Cc1ccc(NC(=O)Nc2cc(S(=O)(=O)N(C)C)ccc2C)cc1 | i | 1.17
Cc1ccccc1NC(C)C(=O)N/N=C/c1ccccc1OCc1cccc(Br)c1 (centres undefined) | -8.28* | -8.28
COc1ccc(Br)cc1/C=N/Nc1cccc(C(=O)O)c1 | i | 0.77
